The target of the first test is NDE1. Briefly: pooled miR-30 sensor sort-seq; sequence = guide strand. Particulars: shRNA.
As to TTGCTTGCTCCAGCTCTCTGAT, the sensor-assay potency score (higher = more potent) is -1.21.
Consider TCTCTGAACAGATTCCAGGAGA, for which the sensor-assay potency score (higher = more potent) was -0.696.
The sequence TTCTCGGAGTTCCTCTTGCGTA showed a sensor-assay potency score (higher = more potent) of -1.4.
Same read-out and setting: as for TTTTCGGACAGGAGGTCTCTGT, the figure is -0.635; as for TCTGTTTGTAGGTCATCGCCAG, -0.347.
On the same count and under the same terms, the result for TTGATTTGGACAACCAGCGGCA reads -0.226; that for TTAAACTTGAGCTGGGTCCTCG, -0.477.
As to TCTTCGAGAGACATGATCGTGG, the sensor-assay potency score (higher = more potent) was -0.394.
With TTCAATTTGTTGCAGCTGCGTC, the sensor-assay potency score (higher = more potent) is -0.561.
Sequence TTCAGCTTCATATTCTCGGCTT returned a sensor-assay potency score (higher = more potent) of 0.137.
As for TTTGCTTGCTCCAGCTCTCTGA, the sensor-assay potency score (higher = more potent) is -0.321.

A further test addresses NDUFA7. Described as above. Particulars: shRNA.
For the sequence TTGTGGCTAGGACCCACAGGGA, the sensor-assay potency score (higher = more potent) is -1.83.
On the same count and under the same terms, the result for TCTCAGTGGCAGCTACAGCAGA reads -0.927; that for TTCGCTTGGAGATCTCCTGGTA, 0.453; that for TTGTTGGAGAGCTTGTGGCTAG, -0.163.
The sequence TCTCCTGGTAGCGTAGCTGCAG had a sensor-assay potency score (higher = more potent) of -1.09.
AGGAGCTGGAGTCACCGCCTTC came in with a sensor-assay potency score (higher = more potent) of -1.6.
Turning to TAGCGTAGCTGCAGCTTCCCCT, the sensor-assay potency score (higher = more potent) is -0.864.
As for ATTGTTGGAGAGCTTGTGGCTA, the sensor-assay potency score (higher = more potent) was -0.402.
In turn, TAAAACTAGAAGTGATACCTGA registered a sensor-assay potency score (higher = more potent) of 0.222.
Sequence AATTAGGTCACATTCTCCCTGG gave a sensor-assay potency score (higher = more potent) of -0.0171.
For TACAGCAGAGCTCTCTGCTGGC, the sensor-assay potency score (higher = more potent) is -0.355.
Still for that read-out and setting: the result for TCGCTTGGAGATCTCCTGGTAG reads -0.223.

The target of the next test is NDUFA9. The description is as above. Particulars: shRNA.
In turn, TTGATGACCACATTGCTGTGTT came in with a sensor-assay potency score (higher = more potent) of 0.542.
With TGACTGAGGAACGTCCACCTTT, the sensor-assay potency score (higher = more potent) was -0.755.
The sequence TTTAACTGTCTTCCAGCCCAAG gave a sensor-assay potency score (higher = more potent) of -1.24.
TTAAGGAATCTATCCTCTCTTC showed a sensor-assay potency score (higher = more potent) of -0.535.
TTGCTGTGTTGTACTACTCGTC had a sensor-assay potency score (higher = more potent) of -0.266.
Regarding TACTTTCTCTCCAACAGCCTTA, the sensor-assay potency score (higher = more potent) was determined as 0.0635.
For the sequence TATAGGACCAAACCGATGCATA, the sensor-assay potency score (higher = more potent) was -1.43.
As to TAGAATCTTTATCTCTCGCGTC, the sensor-assay potency score (higher = more potent) is -0.0518.
TTATTTCAAAGACTCTTGCTAC returned a sensor-assay potency score (higher = more potent) of -0.0759.
In the case of TTCAACTCCAGCTTCCTTGGAC, the sensor-assay potency score (higher = more potent) turned out to be 0.368.
Still for that read-out and setting: the result for TGTGTTGTACTACTCGTCGGAT reads -0.517.
TTAACTGCATTAACAATTCCTT came in with a sensor-assay potency score (higher = more potent) of -0.73.

A further test concerns the target NDUFAB1. Described as above. Particulars: shRNA.
The sequence ACAACTGTGTAACTCTACCAGG came in with a sensor-assay potency score (higher = more potent) of -1.08.
TACGTAAAGAACACGGTCCTGG came in with a sensor-assay potency score (higher = more potent) of 0.0334.
The sequence TGTAATCTACAATTTCTTGTGG displayed a sensor-assay potency score (higher = more potent) of 0.132.

Values taken from the OligoGym collection.
Also: reference of the scale not given here.
